Measured values as given in PubChem BioAssay AID493244 (The Scripps Research Institute Molecular Screening Center, 2011).
Where “and” joins values, the source holds several entries; their conditions need not be identical. Equal entries are not always repeated. The campaign covered roughly 340,000 compounds. About 390 (0.11%) were called active.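 The calls were made as follows: active = inhibition above the mean inhibition of all tested compounds plus 3 SD (cut at about 17% in these data); inactive = the rest.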 Many of the other results were omitted from the sample, so actives are more common in it than they were.

Target: Troponin I, cardiac muscle (Homo sapiens) + Troponin T, cardiac muscle (Homo sapiens) + Troponin C, slow skeletal and cardiac muscles (Homo sapiens) (UniProt P19429+P45379+P63316)
Experiment: cardiac RTF calcium sensitivity inhibitors, primary screen, biochemical, IANBD-TnC fluorescence, EC70 calcium (AID 493244);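 also: assay run at fixed EC70 calcium of 1.6 mM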
Conditions: IANBD-labeled cardiac RTF, Ca2+ fluorescence; at 7.15 µM; active compounds read high

inhibition, inactive:
CCCCCCCCNS(=O)(=O)CCNC1CCCCC1 -2.61%
Cc1cc(NC(=O)CCC(=O)N(CC(=O)NCC2CCCO2)c2ccccc2C)no1 (stereo not given) -4.7%
CCN(CC)C(=O)[C@H]1CC(CC(=O)NCc2ccco2)C(=O)N2CCc3c([nH]c4ccccc34)[C@]12C (stereo not given in full) -0.12%
O=C(COC(=O)c1ccccc1SCC(=O)NC1CCCCC1)NC1CCCCC1 1.46%
Cc1ccc(NC2=C(Cl)C(=O)OC2OC(=O)c2ccccc2C)cc1 (stereo not given) 5.74%
CCCn1c(=O)c(-c2ccccc2)c(O)c2ccccc21 -0.9%
CC1(C)CC(=O)C=C(NCc2ccncc2)C1 -4.04%
Cc1ccc(CN2CC(C(=O)NNC(=O)Cn3ccc(C(F)(F)F)n3)CC2=O)cc1 (stereo not given) -7.66%
Cc1ccc(C(=O)NCCc2nnc(SCC(=O)Nc3cccc(C(=O)O)c3)n2C)cc1 -8.53%
CC(C)C[C@H]1CN=C(Nc2ccccc2)N1CC1CCCCC1 -2.92%
CSCCC1NC(=O)N(CC(=O)Nc2cccc(S(=O)(=O)N3CCCCCC3)c2)C1=O (stereo not given) -6.38%
CC(C)c1cc(C(=O)N/N=C/c2ccoc2)c(O)c(C(C)C)c1 -3.15%
CCc1[nH]nc(C(=O)N2CCCC(CO)(Cc3ccc(F)cc3F)C2)c1C (stereo not given) -5.33%
CC1(C)C/C(=N/Nc2ccc([N+](=O)[O-])cc2[N+](=O)[O-])C(C)(C)O1 -8.69%
CCCN(CCC)CCCNC(=O)CNC(=O)c1nn(-c2ccc(OC)cc2)c(=O)c2ccccc12 1.59%
NC(=O)C1(N2CCCCC2)CCN(C(=O)c2ccc(C#Cc3ccccc3)o2)CC1 -7.6%
Cn1c2c(c(=O)n(C)c1=O)C(c1ccc(O)cc1)Nc1ccccc1O2 (stereo not given) 3.38%
O=C1COc2ccc(C(=O)COC(=O)C3CC(O)CN3S(=O)(=O)c3ccc(Cl)cc3)cc2N1 (stereo not given) -1.25%
O=C(Nc1cccnc1)c1cc2cc(Br)ccc2oc1=O 3.93%
CCOC(=O)N1CCN(Cc2nc3cc(NC(=O)CC)ccc3n2CC)CC1 -8.27%
CC(=O)C1C(c2ccc(Cl)cc2)c2c(n[nH]c2C)CC1(C)O (stereo not given) -5.53%
O=C(O)c1ccccc1N=N/C(=N/Nc1cc(S(=O)(=O)O)ccc1O)c1ccccc1 5.68%
Cc1c(CCOC(=O)CC23CC4CC(CC(C)(C4)C2)C3)sc[n+]1Cc1ccc([N+](=O)[O-])cc1 -12.4% and -2.7%
CN(CC1CCCO1)S(=O)(=O)c1ccc(C(=O)Nc2ccc(F)cc2)cc1 (stereo not given) 1.44%
O=C(N[C@@H]1C/C=C\C[C@@H](CC(=O)N(CCO)Cc2ccccc2)C(=O)N[C@H](Cc2ccccc2)COC1=O)OCC1c2ccccc2-c2ccccc21 -7.62%
CC1CCCCC1NC(=O)COC(=O)Cc1ccc(Br)cc1 (stereo not given) -1.84%
O=C(Nc1ccc2c(c1)CCC2)c1cccc(S(=O)(=O)Nc2ccccc2Cl)c1 3.16%
COC(=O)Cc1c(O)ccn(Cc2cccc(C(F)(F)F)c2)c1=O 1.28%
Cc1ccc2c(cnn2C(=O)CCC(=O)NC2CCCC2)c1 6.54%
COc1cc(C(=O)N(C)Cc2cccc(OC)c2OC)ccc1OCC(=O)Nc1cccc(C(F)(F)F)c1 6.06%
COc1ccc(C)cc1S(=O)(=O)N(CC(=O)Nc1cccc([N+](=O)[O-])c1)c1ccc(C)cc1 0.11%
C=CCC(CC=C)(C(N)=O)c1ccccc1 -6.01%
CCc1noc(C)c1C(=O)Oc1ccc(N(C)S(=O)(=O)c2ccc(C)c(C)c2)cc1 0.79%
COc1ccc(S(=O)(=O)NCC2CCCN(C(=O)c3occc3C)C2)cc1 (stereo not given) -1.36%
COC(=O)C1=NN(c2ccccc2)C2C(=O)N(c3ccccc3OC)C(=O)C12 (stereo not given) -2.73%
O=C(NCCC1CCCCN1S(=O)(=O)c1ccc(F)cc1)C(=O)NC1CC1 (stereo not given) -3.06%
Cc1cc(S(=O)(=O)NC2CCCC2)ccc1-n1cnnn1 -17.6%
COc1cc(C(=O)Nn2c(O)c(C3=c4ccccc4=NC3=O)sc2=S)ccc1O -0.38%
N#CC1(Nc2ccc(-c3ccc(Cl)cc3)cc2)CCCC1 -2.12%
OCCC1CN(Cc2ccc(Oc3ncccn3)cc2)CCN1CCc1ccccc1 (stereo not given) -5.37%
Cc1cc(CNC(=O)C2CCC(=O)N(CCc3ccc(Cl)cc3)C2)no1 (stereo not given) 1.17%
C/C(=N/NC(=O)c1ccncc1)c1ccc2c(c1)OCO2 -5.5%
CCC(NC(=O)c1cc(COc2ccc(F)c(F)c2)on1)c1ccncc1 (stereo not given) -0.88%
COC(=O)C1(C)NC(c2ccccc2OC)C2C(=O)N(c3ccccc3)C(=O)C21 (stereo not given) -1.37%
Cc1ccsc1C(C(=O)NC1CCCCC1)N(C(=O)Cc1cccs1)C1CC1 (stereo not given) -0.55%
COc1ccccc1-c1n[nH]c2c1[C@H](C)CC[C@H]2C(C)C -2.28%
O=C(C[C@H]1C(=O)N(c2ccc(F)c(F)c2)C[C@@H]1Cc1ccccc1)Nc1ccccc1 -7.8%
CN(C)c1ccc(NC(=O)CN2C3CCCC2CC(NC(=O)c2ccccc2)C3)cc1 (stereo not given) 1.88%
COc1ccc(NC(=O)C2COc3ccccc3O2)cc1 (stereo not given) 1.47%
CCOc1ccc(-n2c(SC(C)C(=O)OC)nc3c(c2=O)SCC3)cc1 (stereo not given) -6.85%
CCc1nnc(NC(=O)c2cc(S(=O)(=O)N3CCN(CC)CC3)ccc2Cl)s1 -8.17%
COc1ccc(C2CC(=O)NC(=O)C2)cc1 -0.2%
CCN(CC)CCNC(=O)c1ccc(NC(=O)c2c(F)cccc2Cl)cc1 -3.23%
COc1ccc(NC2=CC(=S)NC(C)(C)C2)cc1 -18.1%
O=S(=O)(Oc1ccccc1C(=S)N1CCOCC1)c1ccc(Cl)cc1 1.09%
COc1ccc(-n2c(C)cc(C(=O)CN3C(=O)NC4(CCc5ccccc54)C3=O)c2C)cc1 (stereo not given) -0.58%
CNC(=O)COc1ccc(S(=O)(=O)Nc2ccccc2)cc1 -0.29%
Cc1ccc(S(=O)(=O)N(CC(=O)N2CCc3ccccc3C2)c2cccc(Cl)c2)cc1 -9%
Cc1cc2oc(=O)cc(-c3ccccc3)c2c(C)c1-c1ccc(OC(F)(F)F)cc1 -2.33%
O=C(CN1CCOCC1)Nc1cccc([N+](=O)[O-])c1 -4.8%
Cc1ccc(C(=O)OCC(=O)NCc2cc(C)c(O)c(C)c2)cc1S(=O)(=O)N1CCCCC1 0.34%
COc1cc(OC)cc(-c2c(-c3ccc(F)cc3)c3cc(-c4ccc5cc[nH]c5c4)ccc3n2C)c1 0.02%
Cc1c(S(=O)(=O)N2CC(C)CC(C)C2)c(=O)n(C)c(=O)n1C (stereo not given) -1.29%
NC(=O)C1(Nc2ccc([N+](=O)[O-])cc2)CCCC1 1.13%
Cn1cnc([N+](=O)[O-])c1Sc1ccccc1 7.04%
Cc1cc(C)n(Cc2cnc(N3CCOCC3)s2)n1 9.55%
COc1ccc(NC(=O)CCC(=O)Nc2nnc(C3CCCCC3)s2)cc1 -6.36%
Cc1ccc(NC(=O)CN(C)C(=O)c2ccc(Br)o2)cc1 -14.7%
CC(C)(CNC(=O)c1ccc(Cl)c(S(=O)(=O)N2CCc3ccccc3C2)c1)N1CCOCC1 -11.2%
CC(Sc1nnc(COc2ccccc2)n1-c1ccccc1)C(=O)O (stereo not given) 2%
Cc1cc(OCc2ccc(C(=O)Nc3ccc(C(=O)O)cc3)o2)ccc1Cl 2%
CC(C)(C)c1ccc(C(=O)NCc2nnc(SCC(=O)N3CCCc4ccccc43)n2-c2ccccc2)cc1 -6.84%
Cc1ccc(CN2CCNC(=O)C2CC(=O)NCc2csc(C(C)C)n2)cc1 (stereo not given) -0.36%
CCCCn1c(N)c(N(CC(C)C)C(=O)CSc2ccc([N+](=O)[O-])cc2)c(=O)[nH]c1=O -11.5%
Cc1cc(C)cc(OCC(=O)NNC(=O)CCN2C(=O)c3ccccc3C2=O)c1 -1.71%
O=C1c2ccccc2C(Nc2ccc3c(c2)OCCO3)N1Cc1ccco1 (stereo not given) 0.13%
O=C(c1ccco1)N1CCN(C(=S)Nc2cc(F)cc(F)c2)CC1 -7.48%
Cc1nnc(NC(=O)CCC(=O)N2CCC(C)CC2)s1 -6.77%
Cc1ccc(NC(=O)C(C)OC(=O)C2CC3CCCC(C2)C3=O)cc1S(=O)(=O)N1CCOCC1 (stereo not given) -1.77%
COC(C(=O)Nc1ccc(S(=O)(=O)Nc2ccc(C)c(C)c2)cc1)c1ccccc1 (stereo not given) -0.7%
Cc1nc2cc(S(=O)(=O)C(F)(F)F)ccc2s1 0.85%
Cc1ccc(NC(=O)C2CCC(C(C)(C)C)CC2)cc1S(=O)(=O)N1CCOCC1 (stereo not given) -8.96%
C=CCn1c(N)cc(=O)nc1SCC(=O)Nc1cccc2ccccc12 -2.98%
O=C(N/N=C/c1ccccc1O)/C(=C/c1ccccc1)CCO -2.95%

inhibition, active:
Cc1cc(NC(=O)CCC(=O)N(CC(=O)NCC2CCCO2)c2ccccc2)no1 (stereo not given) 18.5%
COc1ccc(NC(=O)CC2COc3ccccc3O2)c(OC)c1 (stereo not given) 17.3%
CCCCn1c(=O)c(C(C)=O)c(O)c2ccccc21 18.1%
C=CCNC(=O)COC(=O)c1ccccc1C(=O)N(C)C1CCCCC1 18.3%
Cc1ccc(NC(=O)NC2CCCCC2)cc1S(=O)(=O)N1CCOCC1 21.9%
COC(=O)CCc1sc(Nc2ccc(Br)cc2)nc1-c1ccc(OC)cc1 20.8%
